Only some compounds are listed: those with a hit (about 0.85% of all), similar ones and a draw of the others.
BLM inh: blocks DNA unwinding by human BLM helicase; P54132; recombinant BLM DNA unwinding, fluorescence dequenching; Potency, µM (titrated, usually from 56.1 µM), for inactives: at the top dose activity change, negative = inhibition, actives largely listed as inhibitors; 0.2% of 350,000 active; AID 2528;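 note: plate controls were vehicle for no effect and no enzyme for full effect; nearly all actives have a fitted effect of over 35% in size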
PGK inhibitor: inhibitors of T. brucei phosphoglycerate kinase; 0.043% of 380,000 active; Potency, µM (doses to about 57.5 µM), for inactives: top-dose activity change, negative = inhibition, usual class: inhibitors; PGK/GAPDH coupled, Kinase-Glo luminescence, 60 min; note: nearly all actives have a fitted effect of over 60% in size
Target sequence (P07378 whole entry, looked up): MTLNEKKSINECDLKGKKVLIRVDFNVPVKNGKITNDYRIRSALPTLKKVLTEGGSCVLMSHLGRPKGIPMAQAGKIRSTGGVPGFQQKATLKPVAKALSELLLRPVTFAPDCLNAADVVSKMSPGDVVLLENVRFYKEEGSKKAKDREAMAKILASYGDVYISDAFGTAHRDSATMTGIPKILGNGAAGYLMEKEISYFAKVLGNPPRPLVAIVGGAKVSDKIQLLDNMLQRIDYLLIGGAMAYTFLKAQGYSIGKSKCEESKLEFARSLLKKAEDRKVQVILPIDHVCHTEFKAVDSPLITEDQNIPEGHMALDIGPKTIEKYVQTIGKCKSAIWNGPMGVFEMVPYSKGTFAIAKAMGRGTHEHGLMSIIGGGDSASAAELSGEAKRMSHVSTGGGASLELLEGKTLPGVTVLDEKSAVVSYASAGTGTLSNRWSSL
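Recombinant glycosomal PGK reaction used 1,3-bisphosphoglycerate generated in-well by GAPDH (100nM final) in 100mM TEA pH 7.6, 5mM MgCl2, 0.01% Tween-20. After 60 minutes at room temperature, ATP was read by Kinase-Glo Plus luminescence end-point.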
RECQ1 inh-1: RECQ1 (human) helicase inhibition; 0.54% of 240,000 active; RECQ1 DNA unwinding, red fluorescence kinetic read; P46063; Potency, µM (doses to about 57.3 µM), for the others: at the top dose activity, negative = inhibition, hits mostly inhibitors;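 note: plate controls were vehicle for no effect and no enzyme for full effect; nearly all actives have a fitted effect of over 30% in size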
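RECQ1T1 50 nM; forked duplex (20 bp + 30-nt ss tails) 200 nM, ATP 2 mM final; pH 8.0, 2 mM MgCl2, 2.5 ug/ml poly(dI-dC); 15 min compound preincubation; discontinuous kinetic read over 2 h at RT.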
TDP1 block: blocks human tyrosyl-DNA phosphodiesterase 1; Q9NUW8; recombinant TDP1, AlphaScreen DNA substrate cleavage; Potency, µM (top dose mostly 130 µM), inactives show top-dose activity change, negative = inhibition, hits mostly inhibitors; 0.28% of 350,000 active; AID 485290; note: nearly all actives have a fitted effect of over 40% in size
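Recombinant human Tdp1 (E. coli-expressed, 1 nM final) preincubated with compounds 15 min at room temperature, then 5'-biotin/3'-phosphotyrosine-FITC DNA substrate (15 nM final) added for 5 min. AlphaScreen beads (10 ug/ml final) added 10 min; cleavage lowers signal.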
APE1 inh-1: APE1 (human) endonuclease inhibition; P27695; 0.35% of 350,000 active; Potency, µM (highest dose often 65.8 µM), for the others: at the highest dose activity change, negative = inhibition, usual class: inhibitors; recombinant APE1, TAMRA/BHQ-2 abasic DNA cleavage fluorescence;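 note: plate controls were vehicle for no effect and reference inhibitor for full effect; nearly all actives have a fitted effect of over 55% in size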
Target sequence (P27695 whole entry, looked up): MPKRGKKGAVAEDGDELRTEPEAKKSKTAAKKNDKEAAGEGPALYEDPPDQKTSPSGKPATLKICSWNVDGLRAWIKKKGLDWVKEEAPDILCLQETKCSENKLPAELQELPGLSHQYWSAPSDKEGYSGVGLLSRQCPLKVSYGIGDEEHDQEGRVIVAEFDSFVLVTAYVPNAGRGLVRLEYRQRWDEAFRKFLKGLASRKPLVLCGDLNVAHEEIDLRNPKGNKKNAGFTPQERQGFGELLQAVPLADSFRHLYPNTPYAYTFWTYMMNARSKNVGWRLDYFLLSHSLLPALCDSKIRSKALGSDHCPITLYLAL
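0.75 nM APE1 + cpd, 15 min RT; start w/ 50 nM TAMRA/BHQ-2 THF-abasic dsDNA; kinetic fluor 525/598 nm ×3 reads @60 s; Δ(read3−read1); normalized to DMSO and NSC13755 control wells.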
GLS inh: glutaminase GLS (human) inhibition; GLS enzymatic activity, qHTS titration; Potency, µM (series often up to 45.5 µM), without a hit: top-dose activity change, negative = inhibition, hits mostly inhibitors; 0.21% of 410,000 active; AID 624170
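Glutamate formation by hKGA was monitored fluorometrically using coupled glutamate oxidase, HRP and Amplex Red. Substrate was added as 1 mM L-glutamine solution; incubation was 30 min at RT after an initial read.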
APE1 dye cs: DNA dye displacement counter-screen activity | 7% of 480 active | shares compounds with APE1 inh-1 | Potency, µM (series often up to 28.5 µM), without a hit: at the highest dose activity change, negative = inhibition, actives largely listed as inhibitors | DNA fluorescent dye displacement counterscreen, fluorescence | AID 2564;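 note: loss of thiazole orange fluorescence as the dye is displaced from duplex DNA; 0% = ThO with dsDNA and no compound and -100% = ThO without dsDNA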
Endo IV inh: counter-screen for APE1 inhibitors: inhibitors of E. coli endonuclease IV; 4% of 560 active; shares compounds with APE1 inh-1; E. coli Endo IV, fluorogenic AP-site DNA cleavage; Potency, µM (top dose mostly 27.1 µM), without a hit: top-dose activity change, negative = inhibition, hits mostly inhibitors; AID 2565;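 note: plate controls were uninhibited enzyme wells for no effect and no enzyme buffer wells for full effect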
APE1 inh-2: APE1 (human) endonuclease inhibition, confirmation; shares compounds with APE1 inh-1; 44% of 750 active; Potency, µM (doses to about 57.1 µM), for inactives: at the highest dose activity change, negative = inhibition, actives largely listed as inhibitors; purified APE1, fluorogenic abasic-site DNA cleavage; note: nearly all actives have a fitted effect of over 30% in size
APE1 FP: displaces DNA from human APE1 in FP assay; shares compounds with APE1 inh-1; APE1 binding to TAMRA-labelled double-stranded DNA, fluorescence polarization displacement; Potency, µM (highest dose often 28.5 µM), for the others: at the highest dose activity, negative = inhibition, actives largely listed as inhibitors; 7% of 480 active
RECQ1 conf: confirmation of human RECQ1 helicase inhibitors; shares compounds with RECQ1 inh-1; RECQ1 helicase DNA unwinding, fluorescence; Potency, µM (doses to about 229 µM), inactives show top-dose activity change, negative = inhibition, actives largely listed as inhibitors; 28% of 610 active; AID 2708; note: nearly all actives have a fitted effect of over 45% in size
RECQ1 ADP FP: ADP displacement flagged in RECQ1 inhibitor counter-screen | shares compounds with RECQ1 inh-1 | ADP fluorescence polarization displacement counterscreen | Potency, µM (highest dose often 228 µM), without a hit: top-dose activity change, negative = inhibition, most hits filed as inhibitors | 27% of 530 active | AID 2711; note: nearly all actives have a fitted effect of over 45% in size
RECQ1 inh-2: blocks human RECQ1 DNA unwinding. shares compounds with RECQ1 inh-1. AID 504841. recombinant RECQ1 DNA unwinding, red fluorescence. Potency, µM (highest dose often 119 µM), inactives show at the top dose activity, negative = inhibition, actives largely listed as inhibitors. 15% of 1,100 active; note: nearly all actives have a fitted effect of over 50% in size
The depositor's hits bear a star; i = inactive; ? = inconclusive; . = no result shown; ! = repeats disagree; [ ] = dose if it differs, or a comment. Calls come from the whole dose curve; as a rule, active = well fitted curve in the direction sought with a large enough effect; inconclusive = small, poorly fitted or top-dose-only effect, or another doubt; inactive = no such curve, though single readings can be large; an effect the other way counts as inactive or inconclusive. Unless noted, % is set by controls: 0 for no effect and ±100 for the full control effect; potency is the fitted concentration of half-maximal effect.

SMILES	BLM inh	PGK inhibitor	RECQ1 inh-1	TDP1 block	APE1 inh-1	GLS inh	APE1 dye cs	Endo IV inh	APE1 inh-2	APE1 FP	RECQ1 conf	others
O=C(OCC#CCSc1nnc(-c2cccc3ccccc23)o1)c1sc2ccccc2c1Cl	.	.	.	-2%	.	.	.	.	.	.	.
Nc1ccc(N(CCO)CCO)cc1	-27%	-8%	?	.	20µM*	?	-3%	6%	-15%[24.4 µM]	-11%	.	RECQ1 inh-2=-5%
CC1CN(S(=O)(=O)c2ccc(C(=O)Nc3ccc(S(=O)(=O)Nc4nccs4)cc3)cc2)CC(C)O1 (configuration not stated)	-3%	-5%	7%	4%	-11%	3%	.	.	.	.	-4%	RECQ1 ADP FP=7%
Cc1cc(C=O)c(C)n1-c1ccc(Cl)c(C(=O)O)c1	-3%	?	28µM*	45µM*	5.6µM*	?	6%	8%	8.9µM*	-23%	.
C=C/C(C)=C/[C@@]1(C)SC(=O)C(C)=C1O	.	.	8.9µM*	?	3.2µM*	.	.	-20%[57.1 µM]	2µM*	.	40µM*	RECQ1 ADP FP=11µM*
CCOc1cc(N2CCOCC2)c(OCC)cc1NC(C)C(=O)N1CCN(CC)CC1 (configuration not stated)	-10%	i	?	13µM*	10µM*	?	.	.	?	.	.	RECQ1 inh-2=-7%
O=C(O)CCC(=O)Nc1nc2nccc(-c3ccccc3)n2n1	9%	-8%	-25%	5%	?	1%	.	.	.	.	?	RECQ1 ADP FP=-2%
CC1CCCCC12NC(=O)N(CC(=O)Nc1sc3c(c1C(N)=O)CCC3)C2=O (configuration not stated)	1%	i	?	.	7.9µM*	1%	?	-5%	-24%[24.4 µM]	4%	.	RECQ1 inh-2=-29%
O=C(O)CC/C(=C\c1ccc(N2CCOCC2)c([N+](=O)[O-])c1)c1nc2ccccc2s1	-3%	-9%	i	3%	14%	4%	.	.	.	.	?	RECQ1 ADP FP=?
CCOC(=O)c1cc(-c2ccc(N3CCOCC3)cc2)nn1-c1ccccc1C(=O)O	-25%	?	11µM*	1.6µM*	2.5µM*	?	3%	?	?	?	45µM*	RECQ1 ADP FP=36%[91.9 µM];RECQ1 inh-2=?
O=C(c1cc(C(=O)c2ccco2)cc(C(=O)c2ccco2)c1)c1ccco1	-19%	-2%	35µM*	?	32µM*	4%	-7%	27%	?	-5%	.	RECQ1 inh-2=-55%
C/C1=C2N=C(/C=C3N=C(/C(C)=C4\[N-][C@@H]([C@H](CC(N)=O)[C@]4(C)CCC(=O)NC[C@@H](C)OP(=O)([O-])O[C@@H]4[C@@H](O)[C@H](n5cnc6cc(C)c(C)cc65)O[C@@H]4CO)[C@@]4(C)N=C1[C@H](CCC(N)=O)[C@@]4(C)CC(N)=O)[C@H](CCC(N)=O)C\3(C)C)[C@@H](CCC(N)=O)[C@@]/2(C)CC(N)=O.[CH3-].[Co+3]	.	.	.	.	.	-7%	.	.	.	.	.
Cn1c(N)c(C(=O)COC(=O)C2CC(O)CN2S(=O)(=O)c2ccc(Cl)cc2)c(=O)n(C)c1=O (configuration not stated)	-1%	1%	0%	-1%	3%	1%	.	.	.	.	15%	RECQ1 ADP FP=6%
Cc1nc(S/C(=C\c2ccc(-c3ccc(C(=O)O)c(Cl)c3)o2)C(=O)O)n[nH]1	43%	?	?	3.2µM*	22µM*	16µM*	.	.	40µM*	.	.	RECQ1 inh-2=45µM*
NCC(=O)N[C@@H](CCCN=C(N)N)C(=O)NCC(=O)N[C@@H](CC(=O)O)C(=O)N[C@@H](CO)C(=O)O	-1%	.	9%	6%	0%	.	.	.	.	.	.
Cc1ccc(CNC(=O)CCNC(=O)c2ccco2)cc1	0%	-7%	6%	-3%	?	1%	-2%	0%	?	-7%	.
Cc1csc(NC(=O)CCc2nc3ccccc3s2)n1	-3%	-2%	14%	5%	0%	16%	.	.	.	.	.
CCC1=NN2C(=N)/C(=C\c3ccc(OCc4cc(=O)n5nc(CC)sc5n4)c(OC)c3)C(=O)N=C2S1	14µM*	-16%	7.1µM*	40µM*	?	11µM*	.	.	32µM*	.	.	RECQ1 inh-2=?
COc1ccc(Br)cc1/C=c1\sc2nc(-c3ccco3)nn2c1=O	-25%	?	8.9µM*	.	28µM*	-2%	?	6%	?	-14%	20µM*	RECQ1 ADP FP=?
COC(=O)C[C@](O)(CCCC(C)(C)O)C(=O)O[C@@H]1C(OC)=CC23CCCN2CCc2cc4c(cc2[C@H]13)OCO4 (some centres not stated)	.	.	.	.	-6%	.	.	.	.	.	.
COc1ccc2[nH]c3c(=O)n(CCCCC(=O)NCCN4CCCC4)c(=S)[nH]c3c2c1	-27%	1%	-19%	-1%	1%	-4%	.	.	.	.	.
C=CC1=C2C=C(C3CC3)N(CCCCO)C=C2C(=O)C(C)(OC(=O)c2ccco2)C1=O (configuration not stated)	-22%[12.4 µM]	.	1%[11.5 µM]	-3%[12.3 µM]	0%[12.4 µM]	.	.	.	.	.	.
COc1ccc(CN(C(=O)/C=C/c2ccco2)C2CCS(=O)(=O)C2)cc1 (configuration not stated)	-24%	-8%	?	-1%	?	4%	.	.	.	.	.	RECQ1 inh-2=?

High-throughput results from PubChem BioAssay.
